Only some compounds are listed: those with a hit (about 9.4% of all), similar ones and a draw of the others.
ELG1 genotox: inducers of genotoxicity in HEK293T ELG1-luciferase cells; HEK293T ELG1-luciferase reporter, luminescence, 16 h; 330,000 compounds, 1.3% hits; Potency, µM (highest dose often 46 µM), usual class: activators; note: nearly all actives have a fitted effect of over 60% in size
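Step 1: seed 2,000 HEK293T ELG1-luciferase cells per well. Step 2: add compound or DMSO, incubate 16 hr at 37 °C. Step 3: ONE-Glo, 30 min at room temperature, read luminescence.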
ELG1 DNA repair: blocks ELG1-dependent DNA repair in HEK293T cells | HEK293T ELG1-luciferase reporter, luminescence, 16 h; DNA damage induced by 5-fluorouridine | Potency, µM (top dose mostly 46.1 µM), usual class: inhibitors | 330,000 compounds, 2.3% hits | AID 504467; note: nearly all actives have a fitted effect of over 55% in size
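In this reporter screen, reduction of luminescence relative to DMSO vehicle indicated activity. Compounds and 5-fluorouridine were added together to 2,000 cells per well, incubated for 16 hr at 37 °C, then developed with ONE-Glo.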
NPC1 promoter act: activators of NPC1 promoter | Huh7 NPC1 promoter luciferase reporter, 24 h | Potency, µM (series often up to 9.22 µM), hits mostly activators | 320,000 compounds, 2.4% hits | AID 485313; note: nearly all actives have a fitted effect of over 60% in size
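Stably transfected Huh7 (NPC1 promoter→luciferase), 1500 cells/well in Opti-MEM + 10% FBS, 2 h settle, then compound 24 h at 37 °C. Luminescence after 10 min with Amplite reagent.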
SMN2 splice enh: enhancers of SMN2 splice variant expression. AID 1458. Potency, µM (series often up to 46.1 µM), usual class: activators. 210,000 compounds, 2.8% hits. HEK293 SMN2-luciferase splicing reporter, luminescence, 30-36 h; note: nearly all actives have a fitted effect of over 55% in size
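qHTS luciferase splicing reporter: luminescence rises when SMN2 exon 7 is included in transfected HEK293 cells. Compound exposure lasted 30-36 h at 37C, with 4.5 mM final sodium butyrate as control, followed by a ONE-Glo read.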
Rab9 prom act: activates the Rab9 promoter; Huh7 Rab9 promoter-luciferase reporter, luminescence, 24 h; AID 485297; 320,000 compounds, 2.8% hits; Potency, µM (highest dose often 9.22 µM), hits mostly activators; note: nearly all actives have a fitted effect of over 60% in size
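Steps: seed 1500 Huh7 Rab9-luc cells per well, rest 2 h at 37 °C; add compound in DMSO; incubate 24 h; add luciferase reagent, 10 min ambient; read luminescence.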
FLuc counter: counter-screen for miR-21 project: firefly luciferase inhibitors or activators | P08659 | purified FLuc, Km substrates, luminescence inhibition | Potency, µM (highest dose often 57.5 µM), most hits filed as inhibitors | 360,000 compounds, 6.9% hits; note: nearly all actives have a fitted effect of over 55% in size
Target sequence (P08659 whole entry, looked up): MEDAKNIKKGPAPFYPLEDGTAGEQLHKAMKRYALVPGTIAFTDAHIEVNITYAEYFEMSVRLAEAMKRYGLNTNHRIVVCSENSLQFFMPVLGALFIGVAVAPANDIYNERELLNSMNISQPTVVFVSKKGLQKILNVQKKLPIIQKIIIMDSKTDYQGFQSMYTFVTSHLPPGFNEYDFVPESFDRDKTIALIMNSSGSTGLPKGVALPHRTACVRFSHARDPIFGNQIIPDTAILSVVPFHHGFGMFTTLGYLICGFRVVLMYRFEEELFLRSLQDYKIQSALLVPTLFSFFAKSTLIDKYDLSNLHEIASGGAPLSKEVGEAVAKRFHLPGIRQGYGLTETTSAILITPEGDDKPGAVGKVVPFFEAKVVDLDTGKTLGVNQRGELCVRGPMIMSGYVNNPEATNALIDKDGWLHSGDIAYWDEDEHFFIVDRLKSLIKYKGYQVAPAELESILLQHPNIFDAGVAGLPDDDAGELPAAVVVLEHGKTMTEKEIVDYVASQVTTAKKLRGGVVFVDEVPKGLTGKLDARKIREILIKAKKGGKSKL
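Purified P. pyralis luciferase, 10 nM final, with Km-level 10 uM D-luciferin and 10 uM ATP in 50 mM Tris acetate pH 7.5, 10 mM Mg acetate, 0.01% Tween-20, 0.05% BSA; 6-point qHTS titration about 60 µM downward; luminescence read.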
Hits are given with their value; i = inactive; ? = inconclusive; nt = no result given; [ ] = remark or other dose. Calls come from the whole dose curve; as a rule, active = well fitted curve in the direction sought with a large enough effect; inconclusive = small, poorly fitted or top-dose-only effect, or another doubt; inactive = no such curve, though single readings can be large; an effect the other way counts as inactive or inconclusive.

SMILES	ELG1 genotox	ELG1 DNA repair	NPC1 promoter act	SMN2 splice enh	Rab9 prom act	FLuc counter
O=C(CCN1C(=O)/C(=C/c2cccs2)SC1=S)Nc1ccc(O)cc1	i	i	i	nt	i	i
CN(C(=O)c1ccc2c(c1)SC1=NS(=O)(=O)CCN12)C(c1ccccc1)c1ccccc1	i	25.9µM	i	i	i	i
COc1ccc(C(=O)NCC(c2ccc3c(c2)OCO3)N2CCOCC2)cc1OC (stereo not drawn)	nt	nt	nt	nt	nt	i
CC1(C)Cc2c(sc3c2c(=N)n(Cc2ccco2)c(=O)n3Cc2ccc(F)cc2)CO1	i	18.4µM	i	i	i	i
Cc1csc(NC(=O)CSc2nnc(NC(=O)NC(C)(C)C)s2)n1	i	?	i	nt	i	6.01µM
Cc1ccccc1C(=O)NC1(C(F)(F)F)N=C(c2ccccc2)N(C2CCCCC2)C1=O (stereo not drawn)	nt	nt	nt	i	nt	i
O=C(NCc1ccco1)c1cc(-c2ccccc2)c(N2CCOCC2)s1	i	21µM	i	i	i	i
Cc1ccc(NC(=O)Cn2c(C)cc(C)c(C#N)c2=O)cc1	nt	nt	nt	nt	nt	i
CCC(=O)Nc1ccc2c(c1)ncn2-c1ccc(OC)cc1	18µM	?	i	13µM	i	27µM
Cc1ccc(NC(=O)Cn2c(=O)n(Cc3ccco3)c(=N)c3c4c(sc32)COC(C)(C)C4)cc1	i	?	i	i	i	i
O=C1c2ccccc2-c2nc3ccccc3nc21	4.5µM	?	2.8µM	13µM	2.2µM	15µM
Cc1c(Cl)cccc1NC(=O)CSc1ncccc1C(=O)Oc1ccccc1Cl	nt	nt	nt	nt	nt	i
CCS(=O)(=O)Nc1cccc(C2=NN(S(=O)(=O)c3ccc(C)cc3)C(c3cccs3)C2)c1 (stereo not drawn)	i	?	i	i	i	i
C=CCN1C(=O)S/C(=C/c2ccsc2)C1=O	?	?	i	i	i	19µM
CCCC1CCc2c(sc(NC(=O)c3cccs3)c2C(N)=O)C1 (stereo not drawn)	i	?	?	i	?	3.4µM
COc1ccc(/C=C2/SC(=S)N(CC(=O)O)C2=O)cc1OCc1ccc(Cl)cc1	i	?	i	nt	i	19µM
O=C(NCCSc1ccccc1)c1ccccc1	?	?	2.51µM	11.2µM	2.51µM	?
COC(=O)c1cc2oc3ccccc3c2n1Cc1c(C)cc(C)cc1C	nt	nt	nt	i	nt	i
Cc1c(/C=N/Nc2ccc(F)cc2)c(O)n(C)c(=O)c1C#N	i	i	i	nt	i	23.9µM
Cc1ccc2nc(-c3cccnc3)cc(C(=O)N3CCN(c4ccc([N+](=O)[O-])cc4)CC3)c2c1	i	?	i	i	i	?
O=C(COc1ccc2ccccc2c1)Nc1ccncc1	i	i	i	nt	i	9.5µM
Cc1ccc(C(C(=O)NCC2CCCO2)N(C(=O)c2snc(C(N)=O)c2N)c2ccc(F)cc2)o1 (stereo not drawn)	i	i	i	nt	i	i
Cn1cnc(C(=O)NC2CCN(C(=O)OC(C)(C)C)CC2)c1C(=O)NC1CCN(C(=O)OC(C)(C)C)CC1	i	10.3µM	nt	nt	nt	nt
COc1ccc(C(=O)NCC(=O)OCc2ccc(Br)cc2)cc1	i	i	i	i	i	i
CC(=O)Nc1cccc(-c2nc3ccc(NC(C)=O)cc3s2)c1	?	?	3.16µM	12.6µM	0.891µM	3.01µM
SMILES	ELG1 genotox	ELG1 DNA repair	NPC1 promoter act	SMN2 splice enh	Rab9 prom act	FLuc counter
Cc1ccc(/C=C2\Oc3c(ccc(O)c3CN3CCN(C)CC3)C2=O)cc1	i	i	i	i	i	?
CCc1ccc(NC(=O)N2CC(C)Oc3ccc(C)cc32)cc1 (stereo not drawn)	nt	nt	nt	nt	nt	i
COc1cc([N+](=O)[O-])ccc1NC(=O)NCC1CCN(Cc2ccc(Cl)cc2)CC1	i	23µM	i	nt	i[1.84 µM]	i
Cc1cc(C(=O)O)ccc1-c1ccc(/C=C2\SC(=O)N(CC(=O)Nc3ccc4c(c3)OCO4)C2=O)o1	i	i	i	nt	i	?
Cc1cccc(C(=O)NNC(=O)c2ccc(Cl)cc2)c1O	9.2µM	?	?	16µM	?	11µM
COc1ccccc1CNC(=O)COC(=O)C12CC3CC(CC(O)(C3)C1)C2	i	i	i	nt	i	i
COc1cccc2sc(Nc3nc(-c4cc5ccccc5oc4=O)cs3)nc12	i	?	i	i	i	?
COc1ccc(Nc2c3c(nc4ccc(NC(=O)/C=C/c5cccc(OC)c5OC)cc24)CCCC3)cc1OC	nt	nt	nt	i	nt	i
COc1ccc(-n2c(C)cc(/C=N/Nc3nc(N4CCOCC4)nc(N4CCOCC4)n3)c2C)cc1	i	8.2µM	i	i	i	i
C/C(=N\OC(=O)c1ccc(OC(C)C)cc1)c1ccc(C)c(C)c1	i	i	i	i	i	13.5µM
CSc1ccccc1OCc1cc(C(=O)NC2CCOC(C)(C)C2)no1 (stereo not drawn)	i	i	i	nt	i	i
CC(C)Cn1c(-c2cccs2)nc2nc3ccccc3nc21	i	?	i	i	i	?
CC1CCN(CCCNC(=O)COc2cc(=O)n(C)c3ccccc23)CC1	i	?	i	i	i	i
Cc1ccc(CN2CCC(CNc3ncnc4onc(-c5ccc(F)cc5)c34)CC2)cc1	nt	nt	nt	nt	nt	i
COc1ccc(C(=O)Nc2ccc3c(c2)OCCO3)cc1[N+](=O)[O-]	i	i	i	i	?	11µM
Cc1csc2nc(-c3cccc(NC(=O)c4cccc(F)c4)c3)cn12	nt	nt	nt	nt	nt	9.5µM
CCOC(=O)N1CCN(C(=O)CCCn2c(=S)[nH]c3ccccc3c2=O)CC1	nt	nt	nt	i	nt	i
Cc1ccc(NC(=O)N2CCc3cc(S(=O)(=O)N4CCC(C)CC4)ccc32)cc1	nt	nt	nt	i	nt	i
Cc1ccc(NC(=O)c2ccc(OC(=O)CCN3C(=O)c4ccccc4C3=O)cc2)cc1	?	?	3.2µM	14µM	1.8µM	i
CCC(=O)Nc1cccc(NC(=O)c2cc3ccccc3o2)c1	?	?	2µM	?	0.708µM	2.39µM
CCOc1ccc(NC(=O)Cn2c(=O)cc(C)c3c(C)nn(-c4cccc(Cl)c4C)c32)cc1	nt	nt	nt	nt	nt	i
COc1ccc(C(=O)N/N=C/c2sc(=O)n(Cc3cccc(C(=O)O)c3)c2Cl)cc1	i	i	i	nt	i	26.9µM
COc1cccc(/C=C/C(=O)c2ccc(C)c([N+](=O)[O-])c2)c1	i	?	i	i	i	?
CCOC(=O)CCNC(=O)c1ccccc1Br	i	?	i	i	i	i
CC(=O)Nc1ccc(-c2csc(NC(=O)C3CC(=O)N(c4ccc5c(c4)OCCO5)C3)n2)cc1 (stereo not drawn)	i	?	i	nt	i	i
COc1ccc2nc(NC(=O)c3ccc(NS(=O)(=O)c4cccs4)cc3)sc2c1	i	?	i	i	i	4.78µM
CCOc1ccc(-n2c(C)nc3cc(C(=O)NC4CCCC4)ccc32)cc1	nt	nt	nt	nt	nt	i
CCCc1cnc(N2CCN(C(=S)NC)CC2)nc1	23µM	?	?	nt	4.5µM	17µM
Cc1noc(C)c1C(=O)OCC(=O)NCc1ccccc1	i	i	i	nt	i	i
